From PubChem BioAssay
Activity calls are given as the source filed them.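 The calls were made as follows, unless noted: active = fluorescence slope after compound addition differing from the mean of all screened samples at 99.7% confidence, in either direction; inactive = the rest.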

What was measured:
[1] = inhibitors of TNFa-induced NFkB p65 translocation, primary screen, imaging, HUVEC, MLSMR starter and 10KST1 sets (AID 438;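 active = inhibition above 20% together with a positive visual image hit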;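 also: compound added about 3h40 before a 20 min TNFalpha stimulation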;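 as to inhibition: signal is the nuclear over cytoplasmic p65 intensity ratio per well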); conditions: HUVEC TNFa-induced p65 nuclear translocation; cell count: measured here: nuclei count (cytotoxicity indicator), at 2.08 µM; inhibition: at 2 µM, stronger effect = higher value, 0% TNFa-plus-vehicle, 100% no-TNFa wells
[2] = reduction of polyQ htt aggregates in cells – imaging, exon1htt(103Q)mCFP cells, high-content imaging, primary screen (AID 483;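 active = visual image review flags a hit and inhibition of aggregation exceeds 20%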;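 also: compound exposure lasted 3 days before fixation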;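 as to nuclei count: percent of the per-plate median nuclei count of sample wells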); conditions: exon1htt(103Q)mCFP cell line, aggregate imaging, at 2 µM; inhibition of aggregation: stronger effect = higher value; nuclei count: measured here: cell count, toxicity
[3] = endothelial E-selectin expression blockers – imaging, HUVEC, immunofluorescence, MLSMR starter and 10KST1 sets, primary screen (AID 487;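 active = visually confirmed hit in the image check and inhibition above 20%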;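 as to inhibition: signal is fraction of cell area covered by stained E-selectin grains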;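 as to nuclei count: 100% = median nuclei count of all wells on the same plate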); conditions: HUVEC TNFalpha-induced E-selectin immunofluorescence imaging, at 2 µM; inhibition: stronger effect = higher value; nuclei count: measured here: cell number, toxicity
[4] = biological target: Voltage-gated potassium channel subunit beta-2 (Rattus norvegicus) (UniProt P62483); experiment: inhibitors of rat Kvbeta2 reductase activity – biochemical, NADPH fluorescence, primary screen (AID 622;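 active = fluorescence slope higher than the sample average by over 3 SD, cut at about -0.22 in these data, passing the limit was not always enough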;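 also: slope of raw intensity against log time taken from 70 to 1610 s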); conditions: recombinant KvBeta, 4-cyanobenzaldehyde reduction, at 10 µM, stronger effect = higher value
[5] = biological target: Voltage-gated potassium channel subunit beta-2 (Rattus norvegicus) (UniProt P62483); experiment: enhancers of rat Kvbeta2 NADPH turnover – biochemical, NADPH fluorescence, primary screen (AID 623;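 active = NADPH fluorescence slope more negative than the mean of all samples by about 3 SD, 99.7% confidence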;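 also: fluorescence intensity change per second fitted from 20 to 320 s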); conditions: Recombinant KvBeta, NADPH fluorescence decrease slope, 10 min; at 10 µM; stronger effect = lower value
[6] = biological target: Alpha-2C adrenergic receptor (Homo sapiens) (UniProt P18825); experiment: compounds altering alpha2C-coupled GIRK flux – cell-based, HEK293 alpha2C/GIRK1/2, thallium flux, primary screen (AID 624); conditions: thallium flux BTC fluorescence, at 10 µM, actives lie on both sides;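 also: slope of fluorescence ratio to pre-addition baseline per second over 15 to 24 s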
[7] = blockers of RIG-like receptor reporter activation – cell-based, Sendai virus stimulus, luciferase, 10K MLSCN set, TLR/RLR signaling modifier project, primary screen (AID 602276;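 active = inhibition at or above 50% at 10 µM; inactive = inhibition below 50%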;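 also: firefly luciferase from ISG56 promoter only with Renilla not read in this screen; 0% = Sendai virus plus DMSO and 100% = medium plus DMSO without virus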); conditions: HEK293 RL24 IRF3 luciferase reporter, at 10 µM, stronger effect = higher value
[8] = TLR3 IRF3 reporter activation blockers – cell-based, poly I:C stimulus, luciferase, 10K MLSCN set, primary screen (AID 602277;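 active = inhibition of the reporter signal at or above 50%; inactive = inhibition below 50%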); conditions: HEK293-TLR3 RL24 IRF3 luciferase reporter, at 10 µM, stronger effect = higher value

Alpha-2C adrenergic receptor (Homo sapiens), sequence (P18825 whole entry, looked up): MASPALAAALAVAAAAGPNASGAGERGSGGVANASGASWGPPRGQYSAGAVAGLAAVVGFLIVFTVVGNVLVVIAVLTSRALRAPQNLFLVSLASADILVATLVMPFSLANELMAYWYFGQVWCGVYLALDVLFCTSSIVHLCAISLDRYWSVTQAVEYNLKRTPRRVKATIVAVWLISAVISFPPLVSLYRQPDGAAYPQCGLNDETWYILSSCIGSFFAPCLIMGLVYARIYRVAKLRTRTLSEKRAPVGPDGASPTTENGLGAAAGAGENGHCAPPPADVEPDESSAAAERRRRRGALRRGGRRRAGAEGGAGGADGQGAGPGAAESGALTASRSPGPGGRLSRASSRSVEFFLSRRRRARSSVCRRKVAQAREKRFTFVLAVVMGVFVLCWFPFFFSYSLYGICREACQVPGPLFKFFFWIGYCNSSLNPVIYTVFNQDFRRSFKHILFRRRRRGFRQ
Voltage-gated potassium channel subunit beta-2 (Rattus norvegicus), sequence (P62483 whole entry, looked up): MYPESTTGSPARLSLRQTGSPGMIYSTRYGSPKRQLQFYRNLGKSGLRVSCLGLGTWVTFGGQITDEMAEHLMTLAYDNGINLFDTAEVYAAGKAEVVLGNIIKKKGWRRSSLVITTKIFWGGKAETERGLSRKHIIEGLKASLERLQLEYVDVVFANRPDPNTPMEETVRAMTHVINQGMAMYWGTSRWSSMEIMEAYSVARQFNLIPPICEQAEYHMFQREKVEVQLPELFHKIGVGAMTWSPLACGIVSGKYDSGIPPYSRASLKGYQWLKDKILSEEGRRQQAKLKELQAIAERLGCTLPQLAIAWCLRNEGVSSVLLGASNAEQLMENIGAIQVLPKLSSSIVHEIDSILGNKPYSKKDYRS

Compound	cell count [1]	inhibition [1]	inhibition of aggregation [2]	nuclei count [2]	inhibition [3]	nuclei count [3]	fluorescence slope [4]	NADPH fluorescence slope [5]	slope [6]	inhibition [7]	inhibition [8]
CCn1c(CSc2nnc(-c3cccnc3)n2-c2ccccc2C)nc2cc(C(=O)O)ccc21	463	-13.1% (inactive)	5.1% (inactive)	101%	-22.2% (inactive)	161%	-0.509 (inactive)	-0.000162 (inactive)	0.00507 (inactive)	2.24% (inactive)	9.03% (inactive)
CCN(CC)S(=O)(=O)c1ccc(C(=O)N2CCN=C2SCc2cccnc2)cc1	213	-3.9% (inactive)	-5.6% (inactive)	99.7%	-32.1% (inactive)	122%	-0.587 (inactive)	-1.9e-05 (inactive)	0.0061 (inactive)	-1.95% (inactive)	9.81% (inactive)
O=C(NC1CCCCCC1)c1c(F)c(F)c(F)c(F)c1F	448	1.8% (inactive)	3.9% (inactive)	104%	1.8% (inactive)	118%	-0.299 (inactive)	-1.4e-05 (inactive)	0.00585 (inactive)	1.12% (inactive)	12.3% (inactive)
CCOC(=O)n1c(SCC(=O)N(CC)CC)nc2ccccc21	522	1% (inactive)	10.7% (inactive)	102%	44.9% (inactive)	93.9%	-0.597 (inactive)	-4.3e-05 (inactive)	0.00594 (inactive)	0.265% (inactive)	-26.4% (inactive)
CCOCCn1c(CN2CCN(c3cccc(Cl)c3)CC2)nc2c1c(=O)n(C)c(=O)n2C	743	-15.7% (inactive)	-5.1% (inactive)	104%	-20% (inactive)	103%	-0.592 (inactive)	-4.2e-05 (inactive)	0.00703 (inactive)	1.6% (inactive)	22.6% (inactive)
Cn1c(=O)c2c(nc(NCC3CCCO3)n2C)n(C)c1=O (stereo unspecified)	314	0.2% (inactive)	-10.3% (inactive)	108%	-102% (inactive)	122%	-0.609 (inactive)	-1.6e-05 (inactive)	0.00331 (inactive)	6.21% (inactive)	6.02% (inactive)
O=S(=O)(Nc1cccnc1)c1ccc2c(c1)OCCO2	337	10.2% (inactive)	5.2% (inactive)	88.2%	16.8% (inactive)	92%	-0.393 (inactive)	-4.2e-05 (inactive)	0.00465 (inactive)	13.5% (inactive)	17.6% (inactive)
CC1CCN(S(=O)(=O)c2ccc(Br)s2)CC1	437	13% (inactive)	-1.9% (inactive)	102%	-79.2% (inactive)	108%	-0.489 (inactive)	2.6e-05 (inactive)	0.00656 (inactive)	8.6% (inactive)	20.9% (inactive)
CCn1cc(C(=O)NCc2ccccc2OC)c(=O)c2cc(S(=O)(=O)N(C)C)ccc21	665	-5.5% (inactive)	7.5% (inactive)	74.5%	-39.5% (inactive)	113%	-0.425 (inactive)	-4e-05 (inactive)	0.00524 (inactive)	13.2% (inactive)	23.7% (inactive)
O=c1oc2ccccc2c(O)c1CN1CCCCC1	361	2.9% (inactive)	4.9% (inactive)	48.1%	-83.3% (inactive)	117%	-0.407 (inactive)	-6.8e-05 (inactive)	0.00535 (inactive)	15.4% (inactive)	8.62% (inactive)
O=c1c2ccccc2nc(SCc2nc(-c3ccccc3)no2)n1-c1ccc(F)cc1	719	-5.5% (inactive)	-12.6% (inactive)	128%	-58.2% (inactive)	114%	-0.538 (inactive)	-3.3e-05 (inactive)	0.00951 (inactive)	13.8% (inactive)	39.7% (inactive)
CN(CC(=O)Nc1sccc1C#N)C1CCCCC1	723	-7.3% (inactive)	-178% (inactive)	7.1%	-27.2% (inactive)	125%	-0.42 (inactive)	-1.4e-05 (inactive)	0.00552 (inactive)	-14.2% (inactive)	99.3% (active)
COc1ccc(OC)c(C2CC(=O)NC(SC)=C2C#N)c1 (stereo unspecified)	662	-9.6% (inactive)	-13.5% (inactive)	114%	-23.1% (inactive)	117%	-0.529 (inactive)	-3.6e-05 (inactive)	0.00545 (inactive)	8.75% (inactive)	29% (inactive)
O=S1(=O)CCC(N=Cc2cc(Br)ccc2O)C1 (stereo unspecified)	500	-13.1% (inactive)	32.5% (inactive)	76.6%	18% (inactive)	97.7%	-0.498 (inactive)	-4e-05 (inactive)	0.0045 (inactive)	17.3% (inactive)	22.5% (inactive)
O=C(O)CCCc1nc(-c2ccccc2)no1	726	-1.7% (inactive)	-4.5% (inactive)	91.6%	22.1% (inactive)	108%	-0.447 (inactive)	1.4e-05 (inactive)	0.00583 (inactive)	16.6% (inactive)	20.7% (inactive)
O=C(CCCN1C(=O)c2ccccc2C1=O)NCc1cccnc1	709	-7.1% (inactive)	-4.8% (inactive)	102%	-120% (inactive)	134%	-0.42 (inactive)	-2.4e-06 (inactive)	0.00753 (inactive)	8.03% (inactive)	8.47% (inactive)
Nc1nc2n(n1)C(c1cccc(Cl)c1)CC(c1ccc(F)cc1)N2 (stereo unspecified)	678	-12.4% (inactive)	-13.4% (inactive)	100%	-13.6% (inactive)	106%	-0.42 (inactive)	-3.8e-05 (inactive)	0.00636 (inactive)	11.8% (inactive)	25.8% (inactive)
Cc1ccc(C)c(N2CCN(CCCNC(=O)Cn3cc4c(n3)CCCCC4)CC2)c1	771	-4.3% (inactive)	-55.1% (inactive)	114%	-60.6% (inactive)	110%	-0.619 (inactive)	-3.7e-05 (inactive)	0.00461 (inactive)	7.36% (inactive)	19% (inactive)
Cc1cc(C(F)F)n2nc(C(=O)Nc3ccc(S(=O)(=O)N4CCCCCC4)cc3)nc2n1	602	-6.2% (inactive)	9.9% (inactive)	85.5%	-59.4% (inactive)	96.2%	-0.566 (inactive)	2.4e-05 (inactive)	0.00419 (inactive)	17.7% (inactive)	22.1% (inactive)
O=C(C1CCCO1)N1CCc2ccccc21 (stereo unspecified)	445	6% (inactive)	-16.9% (inactive)	108%	-32.9% (inactive)	108%	-0.404 (inactive)	5.9e-05 (inactive)	0.00647 (inactive)	9.45% (inactive)	36.8% (inactive)
COCCOC(=O)c1cc(C(=O)c2cc(F)ccc2O)coc1=N	473	-11.2% (inactive)	8.5% (inactive)	107%	-92.3% (inactive)	115%	-0.597 (inactive)	-1.1e-05 (inactive)	0.00549 (inactive)	6.76% (inactive)	11% (inactive)
C(/CCc1ccccc1)=N\n1cnnc1	312	18.4% (inactive)	-7% (inactive)	109%	17.1% (inactive)	105%	-0.628 (inactive)	-5.3e-05 (inactive)	0.00355 (inactive)	5.76% (inactive)	0.464% (inactive)
COc1ccc(S(=O)(=O)NCC(=O)N(CC(=O)NCC2CCCO2)c2ccccc2C)cc1 (stereo unspecified)	251	2.2% (inactive)	-8.4% (inactive)	106%	-22.6% (inactive)	96.9%	-0.399 (inactive)	-6.5e-06 (inactive)	0.00632 (inactive)	19.2% (inactive)	18.4% (inactive)
CCN1C(=C2C(=O)c3ccccc3C2=O)C=Cc2ccccc21	347	23.3% (active)	-4% (inactive)	107%	-27.1% (inactive)	117%	-0.284 (inactive)	-1.4e-05 (inactive)	0.00581 (inactive)	-14.8% (inactive)	-27.9% (inactive)
CCCCOc1ccccc1NC(=O)c1ccco1	334	11% (inactive)	-21.3% (inactive)	91.7%	-54.6% (inactive)	122%	-0.517 (inactive)	-4.6e-05 (inactive)	0.00466 (inactive)	18.5% (inactive)	18.5% (inactive)
COc1cc(NC(=O)c2nccnc2C(=O)O)cc(OC)c1	856	1.2% (inactive)	-12.8% (inactive)	81.8%	-30.5% (inactive)	117%	-0.554 (inactive)	-2e-05 (inactive)	0.00607 (inactive)	-3.73% (inactive)	6.75% (inactive)
